From PubChem BioAssay (NCI)
Compounds without any hit were thinned out: in the full panel of roughly 83,000, 20% have a hit.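 Values shown are percent growth following 48 h exposure of cells in 96-well plates to a single concentration of compound; below 10 was considered active.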 Values without a mark were called inactive. The source made the active and inactive calls.

Columns and labels:
Test in all cases: NCI-60 one-dose screen, 48 h (100 = growth as untreated, 0 = no growth, -100 = all killed)
Conditions in all cases: 10 µM unless noted
SR leukemia = test system: SR leukemia
RPMI-8226 leukemia = test system: RPMI-8226 leukemia
OVCAR-5 ovarian = test system: OVCAR-5 ovarian
OVCAR-4 ovarian = test system: OVCAR-4 ovarian
SK-OV-3 ovarian = test system: SK-OV-3 ovarian
IGROV1 ovarian = test system: IGROV1 ovarian
OVCAR-3 ovarian = test system: OVCAR-3 ovarian
NCI/ADR-RES ovarian = test system: NCI/ADR-RES ovarian
T-47D breast = test system: T-47D breast
BT-549 breast = test system: BT-549 breast
MDA-MB-435 melanoma = test system: MDA-MB-435 melanoma
SW-620 colon = test system: SW-620 colon
MCF7 breast = test system: MCF7 breast
HCT-116 colon = test system: HCT-116 colon
HCC-2998 colon = test system: HCC-2998 colon
KM12 colon = test system: KM12 colon
OVCAR-8 ovarian = test system: OVCAR-8 ovarian
HS 578T breast = test system: HS 578T breast

| Compound | growth (SR leukemia) | growth (RPMI-8226 leukemia) | growth (OVCAR-5 ovarian) | growth (OVCAR-4 ovarian) | growth (SK-OV-3 ovarian) | growth (IGROV1 ovarian) | growth (OVCAR-3 ovarian) | growth (NCI/ADR-RES ovarian) | growth (T-47D breast) | growth (BT-549 breast) | growth (MDA-MB-435 melanoma) | growth (SW-620 colon) | growth (MCF7 breast) | growth (HCT-116 colon) | growth (HCC-2998 colon) | growth (KM12 colon) | growth (OVCAR-8 ovarian) | growth (HS 578T breast) |
| --- | --- | --- | --- | --- | --- | --- | --- | --- | --- | --- | --- | --- | --- | --- | --- | --- | --- | --- |
| O=C(NCCNc1nccc(-c2c(-c3cccc(O)c3)nc3sccn23)n1)c1cccc(C(F)(F)F)c1 | 97% | 44.2% | 113% | 117% | 84.2% | 62.1% | 89.8% | 98.3% | 69.5% | 88% | 21.7% | 107% | 75.3% | 74.3% | 117% | 80.9% | – | – |
| CC[C@H]1[C@@H]2C=C[C@@H]3[C@H]4C/C=C\C(=O)NCCC[C@@H]5NC(=O)/C(=C(O)/C=C/[C@@H]4C[C@@H]3[C@H]2C[C@H]1C)C5=O | – | 6.24% (active) | 41.6% | -31.5% (active) | 1.98% (active) | -66.5% (active) | -94.7% (active) | -57.2% (active) | 33.7% | -49.2% (active) | -81% (active) | 69.2% | 41.3% | -11.8% (active) | 52.8% | 63.8% | -54.8% (active) | -2.24% (active) |
| CC(=O)Nc1ccc(OC(=O)c2ccccc2O)cc1 | 96.9% | 101% | – | 105% | 105% | 115% | 110% | 102% | 100% | 113% | 98.6% | 101% | 99.5% | 114% | – | 99.1% | 110% | 99.4% |
| COc1ccc(OCC(O)CN2CCN(c3ccc(Cl)cc3)CC2)cc1 (centres undefined) | 112% | 98.9% | – | 79.8% | 90.7% | – | 105% | 185% | 78% | – | 106% | – | 89.2% | 91.5% | -94.4% (active) | 98.9% | 61.6% | 123% |
| C=C1C(=O)O[C@H]2[C@H]1CC/C(CNC(=O)/C1=C/CC[C@@]3(C)O[C@H]3[C@H]3OC(=O)C(=C)[C@@H]3CC1)=C\CC[C@@]1(C)O[C@@H]21 | – | 78.8% | 111% | 86.9% | 89.8% | 102% | 85.1% | 99.7% | 69.8% | 101% | 96.4% | 77.4% | 75% | 82.5% | 105% | 102% | 92.2% | 112% |
| CC(CCC(=O)O)[C@H]1CCC2C3C(=O)C[C@@H]4CC(=O)CC[C@]4(C)C3CC(=O)[C@@]21C (some centres undefined) | 97.4% | 98.8% | – | 112% | 106% | 105% | 117% | 99.7% | 97% | 112% | 96.5% | – | 105% | 112% | 103% | 108% | 103% | 105% |
| COc1ccc(NC(=O)COCCOCCNC[C@@H]2C(=O)O[C@H]3[C@H]2CC/C(COC(=O)OC/C2=C/CC[C@@]4(C)O[C@H]4[C@H]4OC(=O)[C@@H](CN(C)C)[C@@H]4CC2)=C\CC[C@@]2(C)O[C@@H]32)c(O)c1C(N)=O | – | 38.4% | 91% | 31.3% | 79.4% | 26.6% | 0.0325% (active) | 101% | 15.8% | 56.8% | 49.6% | -6.42% (active) | 19.4% | -38.6% (active) | 106% | 79.3% | 32.4% | 79.2% |
| CC(NCCC(c1ccccc1)c1ccccc1)c1ccccc1 (centres undefined) | -35.6% (active) | 26.3% | – | 64.9% | 99.1% | 55.6% | 78.4% | 79.1% | 109% | 83.1% | 27% | – | 74.8% | 42.8% | -31.1% (active) | 41.5% | 84.3% | 82.8% |
| COc1cc(NS(C)(=O)=O)ccc1Cc1c2ccccc2nc2ccccc12 | -5.52% (active) | 22% | – | 38.8% | 18% | 36.5% | -76.6% (active) | 62.3% | 33.5% | – | 51.1% | 26.6% | 28% | 0.0983% (active) | 11.9% | 11.1% | 2.44% (active) | 48% |
| CC(=O)c1cc2c(c(O)c1C)C(=O)C(=O)c1c(O)cccc1-2 | – | -32.4% (active) | -80.6% (active) | -97.6% (active) | -94.3% (active) | -37.3% (active) | -45.6% (active) | -8.15% (active) | -28.5% (active) | -94.4% (active) | -84.3% (active) | -69% (active) | -55.6% (active) | -85.9% (active) | -84.2% (active) | -50.5% (active) | -60.6% (active) | -12.3% (active) |
| Nc1nc(=S)ss1 | 80.6% | – | 114% | 106% | 101% | 133% | 116% | 104% | – | 101% | 102% | 99.2% | 98.3% | 97.3% | 97% | 111% | 104% | 98.2% |
| CC(C)NCC(O)COc1ccc(CC(N)=O)cc1 (centres undefined) | 102% | 99.1% | – | 105% | 103% | 97.4% | 114% | 104% | 98.9% | 96.7% | 107% | 100% | 98.1% | 99.2% | 106% | 106% | 96.8% | 104% |
| Cc1ccc(N(CC2=NCCN2)c2cccc(O)c2)cc1 | 95.3% | 94.5% | – | 103% | 105% | 90.3% | 112% | 104% | 98.5% | 89.7% | 100% | 102% | 93.9% | 101% | 103% | 104% | 95.2% | 101% |
| CSc1ccc(C(=O)C[n+]2cccc(C)c2)cc1 | – | 98.2% | 104% | 113% | 102% | 106% | 104% | 104% | 90.6% | 104% | 104% | 102% | 97.2% | 101% | 115% | 100% | 106% | 98.4% |
| CS(=O)(=O)OCC(COS(C)(=O)=O)C(c1ccccc1)c1ccccc1 | 74.7% | – | 110% | 106% | 101% | 102% | 127% | 99% | 100% | 97.3% | 105% | 99.3% | 101% | 95.9% | 109% | 104% | 118% | – |
| Cc1c(F)cccc1NC(=O)c1sc2nc3c(cc2c1N)CCCCC3 | – | 35.3% | 90.1% | 75.6% | 66.2% | 53.7% | 34.6% | 43.9% | 63.6% | 73.6% | 9.59% (active) | 25% | 14.8% | 49.8% | 75.8% | 34.8% | 80.3% | 54.3% |
| CN(C)CC/C=C1\c2ccccc2Sc2ccc(Cl)cc21 | 62% | 72% | – | 69.9% | 74.1% | 53.8% | 74.4% | 63.2% | 70.7% | 86.5% | 36.2% | 81.5% | 62.3% | 36.5% | – | 69.3% | 69.2% | 65.6% |
| COc1ccc(C[C@H](N)C(=O)N[C@@H]2[C@@H](CO)OC(n3cnc4c(N(C)C)ncnc43)[C@@H]2O)cc1 (some centres undefined) | -37.7% (active) | 12.5% | – | -32.9% (active) | -25.3% (active) | -42.3% (active) | -94.7% (active) | 93.4% | -8.69% (active) | -72.1% (active) | -85.4% (active) | -67.8% (active) | -7.03% (active) | -84.6% (active) | -94.6% (active) | -85.2% (active) | -52.3% (active) | – |
